Results from PubChem BioAssay AID588345 (Broad Institute, 2011).
Out of some 1,300 compounds screened, about 850 (65%) were called active. Another 1% or so got no clear call; they are omitted. How the calls were made is not given here. The set was probably picked from earlier hits. The list is a sample of the results. Potency and affinity values are given separately.

molecular target: Dual specificity tyrosine-phosphorylation-regulated kinase 1A (Rattus norvegicus) (UniProt Q63470); experiment: Dyrk1A enzyme activity inhibition – biochemical, cherry-pick, plate reader, 2124-01, dose response (AID 588345); conditions: Dyrk1A kinase biochemical assay; series mostly up to 12 µM

outcome, inactive:
C=CCOC(=O)C1=C(C)NC(=O)NC1c1ccc(Cl)cc1 (stereo not drawn)
COC(=O)c1nn(-c2ccc3c(c2)OCO3)cc1O
CCOC(=O)C1=C(C)OC(N)=C(C#N)C1c1cc2c(cc1Br)OCO2 (stereo not drawn)
C=CCc1ccc(OCCOc2ccc(/C=N/n3cnnc3)cc2OCC)c(OC)c1
Cc1ccccc1C(=O)N1CCN(c2ccc(NC(=O)c3cccc(OC(C)C)c3)cc2)CC1
O=C(Nc1ccc(F)cc1F)c1csc(-c2ccncc2)n1
O=C(Nc1ccc(Cl)cc1)c1csc(-c2ccncc2)n1
c1ccc(-c2nnc3sc(Cc4cccs4)nn23)cc1
COC(=O)[C@]1(CC(C)C)N[C@H](c2ccc(-c3cccc(Cl)c3)cc2)[C@@H]2C(=O)N(C)C(=O)[C@@H]21
Cc1cccc(CNc2ncnc3ccc(-c4ccoc4)cc23)c1
CN(C)/C=C1/Oc2c(ccc3ccccc23)C1=O
COc1cc(-c2cn(S(=O)(=O)c3cccc4nsnc34)nc2N)cc(OC)c1OC
CCn1c2ccccc2c2cc(/C=N/O)ccc21
Cc1ccccc1NC(=O)CSc1[nH]c(=O)cc(C)c1C#N
CCN1CCN(Cc2ccc(NC(=O)c3ccc(C)c(NC(=O)c4csc(-c5ccncc5)n4)c3)cc2C(F)(F)F)CC1
Cn1c(-c2ccccc2)c(C=O)c2ccccc21
Cc1ccc(S(=O)(=O)/N=C2\C=C(Nc3cccc(C(=O)O)c3)C(=O)c3ccccc32)c(C)c1
Cc1ccccc1NC(=O)C1CCCN1S(=O)(=O)c1ccc2c(c1)n(C)c(=O)c(=O)n2C (stereo not drawn)
CCOC(=O)C[C@H]1c2cc(C(F)(F)F)ccc2S(=O)(=O)N1C(C)C
COc1ccc(-c2nn(-c3ccccc3)cc2CO)cc1
Cc1nc2c(c3c1[nH]c1ccccc13)C(=O)CC(C)(C)C2
CN(C)S(=O)(=O)c1ccc(Cl)c(C(=O)Nc2cccc3ncccc23)c1
OCC[C@@H]1C[C@H](O)[C@@H](O)[C@@]2(CCc3ccccc3CO2)O1
COC(=O)c1cc(NC(=O)Nc2cccc(Cl)c2)ccc1Cl
CC(=O)c1cccc(NC(=O)Nc2cccs2)c1
COc1ccc(S(=O)(=O)N(C)C[C@H]2Oc3ccc(NS(=O)(=O)c4cccs4)cc3CC(=O)N([C@H](C)CO)C[C@H]2C)cc1
CCOc1ccc(C2CC(c3cccc(OC)c3)Nc3nc(N)nn32)cc1 (stereo not drawn)
N#C/C(=C\c1ccc(O)c(O)c1)C(=O)NCCc1ccccc1
COc1cccc(C(=O)c2sc(NC(C)C)nc2N)c1
O=C1CC(c2ccc(S(=O)(=O)NC3CC3)cc2)CN1 (stereo not drawn)
CNC(=O)c1cc2c(s1)-c1ccccc1CC2
Cn1c2ccccc2c2cc(/C=N/NC(=O)c3cc(O)ccc3O)ccc21
Cc1ccnc(NC(=O)c2cccc(S(=O)(=O)N3CCN(c4ccccc4)CC3)c2)c1
COc1ccc(-n2c(Cn3c(=O)sc4ccccc43)nnc2SCC(=O)N2CCOCC2)cc1
c1ccc(-c2csc3nnc(SCc4ccc5c(c4)OCO5)n23)cc1
COc1ccc2c(c1)C(=NN)c1cc(OC)ccc1-2
CC(C)NC(=O)Nc1cccc2c1O[C@H](CN(C)C(=O)NC1CCCCC1)[C@H](C)CN([C@H](C)CO)C2=O
CC(C)C[C@H]1COCCS(=O)(=O)N1Cc1cccc(Cl)c1
CC(=O)C1C(c2ccc(Cl)cc2)NC(=O)NC1(O)C(F)(F)F (stereo not drawn)
Cn1c(C(=O)N2CCCC2)cc2c(=O)n(C)c3ccccc3c21
Fc1ccc(-c2nnc3sc(C4COc5ccccc5O4)nn23)cc1 (stereo not drawn)
NC(=O)c1cc2ccccc2oc1=NCc1ccccc1
Nc1c(C(=O)NCc2ccccc2)nnn1Cc1ccccc1
S=c1[nH]cc(-c2ccc(Cl)cc2)n1Cc1ccccc1
C=C(C)Cn1c(N2CCN(CC)CC2)nc2c1c(=O)[nH]c(=O)n2C
COCCCn1c(SCC(=O)NC2CCCCC2)nnc1-c1ccncc1
CCNc1nc(N)nc(-c2cc(Cl)ccc2O)n1
Nc1nc(N)nc(-c2ccc(Cl)c(Cl)c2)n1
Cc1cccc(NC(=O)c2cnc3sccn3c2=O)n1
O=C(Nc1ccc(Cl)c(Cl)c1)OCc1cnc(Cl)s1
Cc1cc(O)c2c(c1)C(=O)c1cc(O)cc(O)c1C2=O
CC1CCN(c2ncnc3nc[nH]c23)CC1
NC(=O)N/N=C1\c2ccccc2-c2c(C(N)=O)cccc21
O=C(c1cccc2c1-c1ccccc1/C2=N/O)N1CCCCC1
CCOC(=O)c1cnc2ccc(C)cc2c1Nc1ccc(N2CCOCC2)cc1
N#Cc1c(=O)c2nc(NCCCO)ncc2n2c(=O)c3ccccc3[nH]c12
O=C(NNC1=C(C(=O)C(F)(F)F)CCC1)c1ccccc1O
c1csc(CNc2ncnc3ccc(-c4ccoc4)cc23)c1
CC(Nc1nc(-c2cccnc2)nc2ccccc12)c1ccc(F)cc1 (stereo not drawn)
c1cncc(-c2nc(NCc3ccco3)c3ccccc3n2)c1
N#CCSc1nc(Nc2ccc3c(c2)OCO3)c2ccccc2n1
Cc1nnc2c3ccccc3c(-c3cccs3)nn12
CCCn1c2ccccc2c2cn[nH]c(=O)c21
CCN(CC)CCCNC(=O)c1cc2c(=O)n(C)c3ccccc3c2n1C
O=C(NCCc1ccccc1)C1CCN(S(=O)(=O)c2ccc(Br)s2)CC1
N#Cc1nc(-c2ccccc2Cl)oc1NCC1CCCO1 (stereo not drawn)
COc1ccc(C(=O)N2CCN(c3c(C)cccc3C)CC2)cc1OC
C=CCNC(=S)Nc1ccc2cn[nH]c2c1
Cc1ccc(CCNC(=O)C2CCN(S(=O)(=O)c3cccc4nonc34)CC2)cc1
CCN(CC)c1ccc(NC(=O)CCc2nnc3ccc(N4CCCCC4)nn23)c(C)c1
NS(=O)(=O)c1ccc(-c2ccc(/C=C3\SC(=O)NC3=O)o2)cc1
Cc1ccc(C(=O)c2coc3ccc(OCC(=O)O)cc23)cc1
Cc1c(O)ccc2c(CN(C)Cc3ccccc3)cc(=O)oc12
Cc1cccc(C)c1OCCOC(=O)c1n[nH]c2ccccc12
CCOCCOc1nc2c(c(=O)n(C)c(=O)n2C)n1Cc1ccc(C)cc1
Cc1ccc(-c2csc3ncnc(SCC(=O)O)c23)cc1
O=C(O)CSc1ncnc2scc(-c3ccccc3)c12
O=C1C(Cl)=C(N2CCC(C(=O)O)CC2)C(=O)c2ccccc21
COc1ccc(-c2nc(N)ncc2-c2ccccc2OC)c(O)c1
CCc1cc(-c2[nH]ncc2-c2ccc3c(c2)OCO3)c(O)cc1O
CCCCCCCCN1[C@@H](CC(=O)OC)c2cc(C(F)(F)F)ccc2S1(=O)=O
Cc1cccc(NC(=S)NNC(=O)c2csc3c2CCC(C)C3)c1 (stereo not drawn)
O=C(Nc1cccc(-c2nn[nH]n2)c1)c1csc2c1CCCC2
CCc1ccc(C(=O)Nc2cccc(-c3nn[nH]n3)c2)s1
C/C(=N/NC(=O)c1ccc(Br)s1)c1cccnc1
C/C(=C/c1oc2ccc(O)cc2c1[N+](=O)[O-])N(C)C
CCC(C)[C@H]1CNCCN1CCc1cccc2ccccc12 (stereo partly drawn)
Cc1cccc(NC(=O)C2NC(=O)CC2c2ccccc2)c1C (stereo not drawn)
COc1ccc(-n2nc(C)cc2Nc2ccccc2C(=O)O)cc1
CCOC(=O)c1nnc(-c2ccc(C)cc2)nc1Sc1ccc(Cl)cc1
O=C(O)c1[nH]c2ccc([N+](=O)[O-])cc2c1-c1ccccc1
COCCNc1cc(C)nc2c(-c3ccccc3OC)c(C)nn12
CC(=O)Nc1cccc(C(=O)OCC(=O)c2ccc3c(c2)OCO3)c1
Cc1c(Br)c(=O)oc2c(Br)c(O)ccc12
Oc1ccc(-c2csc(Nc3cccnc3)n2)cc1
Clc1cccc(Cc2nn[nH]n2)c1
CCOCCCNC(=O)/C(C#N)=C/c1cc(Br)c(O)c(Br)c1
N#Cc1c(N)nc2c3c(sc(=N)c2c1N)NC(=O)CC3c1c(F)cccc1Cl (stereo not drawn)
COc1ccc2c(C#CCCO)c(-c3ccc(S(C)(=O)=O)cc3)sc2c1
O=C(CSc1nc(-c2ccco2)cc(C(F)(F)F)n1)NCCCn1ccnc1
Nc1ccc(-c2ccc(C(=O)O)s2)cn1
CSc1nc(SCC(N)=O)c2c3c(sc2n1)CN(C)CC3
COc1ccc(C(=O)N(Cc2nc(-c3ccc(C)cc3)no2)C(C)C)cc1OC
CCc1n[nH]c(=S)n1/N=C/c1c[nH]c2ccc(Br)cc12
COc1cccc(-c2nnc3sc(C4CCCCC4)nn23)c1
O=c1nc2n(c3sc4c(c13)CCCC4)C(CBr)CS2 (stereo not drawn)
Oc1cc(-c2ccncc2)cc2cccnc12
Cc1ccccc1C(=O)NNC(=O)CCCCC(=O)NNC(=O)c1ccccc1C
O=c1cc(-c2ccccc2)c2c(O)cc(O)cc2o1
Cc1ccc(-c2cc(O)cc3sc(=O)oc23)cc1C
O=C1C=C(c2ccc3c(c2)OCO3)CCC1
CC(=O)Nc1nc(-c2ccc3c(c2)OCO3)cs1
CCCN1CCN(c2ncnc3scc(C4COc5ccccc5O4)c23)CC1 (stereo not drawn)
